“And” between values parts separate entries of the source, which are not always exact repeats. Identical values can stand only once. Results filed as inconclusive are left out. The source made the active and inactive calls. Calls come from the whole dose curve; as a rule, active = well fitted inhibition curve with a large enough effect; inconclusive = small, poorly fitted or top-dose-only effect; inactive = flat fitted curve, though single readings scatter.

The values that follow come from PubChem BioAssay (NCATS).
% is set by controls: 0 for no effect and ±100 for the full control effect.

The nature of the first experiment: Drug repurposing screens with cells derived from glioblastoma tumor samples (AID 1345199). Note: nearly all actives have a fitted effect of over 40% in size. Particulars: GBM patient neurospheres viability, ATP luminescence, 48 h; at 45.9 µM (top of the series); tumour line B. The method in brief: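 Primary testing used CD133+ neurospheres from four GBM patients, seven concentrations, 48 h exposure and ATP-based viability; confirmation added three slower-growing patient lines.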
`COC(=O)[C@@H]1[C@H]2C[C@H]3c4[nH]c5ccccc5c4CCN3C[C@@H]2CC[C@@H]1O`: the activity, negative = cell killing is 3.23% (inactive).
Turning to `CCCNC(=O)NS(=O)(=O)c1ccc(Cl)cc1`, the activity, negative = cell killing is -7.96% (inactive).
Same read-out and setting: for `CCN(CC)CCNC(=O)c1ccc(N)cc1` the value was -3.23% (inactive); for `Cc1cccc(C)c1OCC(C)N` (stereo not drawn), -9.46% (inactive).
As to `O=C(O)c1cc(-c2ccccc2)nc2ccccc12`, the activity, negative = cell killing is -26% (inactive).
Turning to `NC(N)=Nc1nc(CSCC/C(N)=N/S(N)(=O)=O)cs1`, the activity, negative = cell killing is -1.53% (inactive).
Regarding `COc1ccccc1N1CCN(CCCNc2cc(=O)n(C)c(=O)n2C)CC1`, the activity, negative = cell killing is -12.1% (inactive) and -4.13% (inactive).

The same experiment, now with this note: GBM patient neurospheres viability, ATP luminescence, 48 h; at 45.9 µM (top of the series); tumour line D.
On to `COC(=O)[C@@H]1[C@H]2C[C@H]3c4[nH]c5ccccc5c4CCN3C[C@@H]2CC[C@@H]1O`, for which the activity, negative = cell killing is 3.82% (inactive).
The same measure, in the same setting: with `CCCNC(=O)NS(=O)(=O)c1ccc(Cl)cc1` the figure was 5.01% (inactive); with `Cc1cccc(C)c1OCC(C)N` (stereo not drawn), 4.9% (inactive).
Still for that read-out and setting: for `O=C(O)c1cc(-c2ccccc2)nc2ccccc12` the value was -24.8% (inactive).
For `NC(N)=Nc1nc(CSCC/C(N)=N/S(N)(=O)=O)cs1`, the activity, negative = cell killing was -7.06% (inactive).
Take `COc1ccccc1N1CCN(CCCNc2cc(=O)n(C)c(=O)n2C)CC1`: the activity, negative = cell killing is 1.29% (inactive) and -19.7% (inactive).

Still in this experiment, the particulars now being: GBM patient neurospheres viability, ATP luminescence, 48 h; at 46 µM (top of the series); tumour line A.
Consider `CCCNC(=O)NS(=O)(=O)c1ccc(Cl)cc1`, for which the activity, negative = cell killing was -11.4% (inactive).
For `NC(N)=Nc1nc(CSCC/C(N)=N/S(N)(=O)=O)cs1`, the activity, negative = cell killing was -13.8% (inactive).
On the same count and under the same terms, for `COc1ccccc1N1CCN(CCCNc2cc(=O)n(C)c(=O)n2C)CC1` the value was -30.8% (inactive).

The experiment is the same for the next values; noted with them: GBM patient neurospheres viability, ATP luminescence, 48 h; at 46.1 µM (top of the series); tumour line C.
Regarding `COC(=O)[C@@H]1[C@H]2C[C@H]3c4[nH]c5ccccc5c4CCN3C[C@@H]2CC[C@@H]1O`, the activity, negative = cell killing was -7.31% (inactive).
Same read-out and setting: with `CCCNC(=O)NS(=O)(=O)c1ccc(Cl)cc1` the figure was -13.2% (inactive); with `CCN(CC)CCNC(=O)c1ccc(N)cc1`, 15.6% (inactive); with `Cc1cccc(C)c1OCC(C)N` (stereo not drawn), 3.32% (inactive).
The same measure, in the same setting: with `O=C(O)c1cc(-c2ccccc2)nc2ccccc12` the figure was -23% (inactive); with `NC(N)=Nc1nc(CSCC/C(N)=N/S(N)(=O)=O)cs1`, -8.17% (inactive).
For the compound `COc1ccccc1N1CCN(CCCNc2cc(=O)n(C)c(=O)n2C)CC1`, the activity, negative = cell killing was -17.7% (inactive) and -6.4% (inactive).
